Experimental findings from PubChem BioAssay (NCI) are described below.

Among the test systems are NCI-H226 lung; NCI-H322M lung; HOP-62 NSCLC; NCI-H460 lung; HOP-92 NSCLC; NCI-H522 lung; A549/ATCC NSCLC; 786-0 renal; COLO 205 colon; DU-145 prostate.
What all share (assay): NCI-60 one-dose screen, 48 h (100 = growth as untreated, 0 = no growth, -100 = all killed)
What all share (conditions): 10 µM unless noted

Compounds without any hit were thinned out: in the full panel of roughly 83,000, 20% have a hit.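 For each line, cells grew in 96-well plates with the test compound present at a single concentration for 48 hours.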 Values without a mark were called inactive. Activity calls are given as the source filed them. The calls were made as follows: active = growth percent below 10; inactive = the rest.

On to `CC(C)(C)Nc1nc2c(OCCc3ccccc3)cccn2c1-c1ccc(Cl)cc1`, for which the growth in the assay with NCI-H226 lung is 12.4%; in the assay on NCI-H322M lung it was 24.6%; in the assay on HOP-62 NSCLC, 32.4%; in the assay with NCI-H460 lung it was 16%; in the assay with HOP-92 NSCLC, -24.9% (active); in the assay on NCI-H522 lung, 3.18% (active). Moreover, the growth was 16% in the assay on A549/ATCC NSCLC, 26.9% with 786-0 renal, -3.99% (active) in the assay on COLO 205 colon and 48.2% with DU-145 prostate.
As for `Clc1ccc2c(OCCCN3CCOCC3)c3oc4ccccc4c3nc2c1`, the growth in the assay on NCI-H226 lung is 33.7%; with NCI-H322M lung, 36%; in the assay with HOP-62 NSCLC, 63.6%; in the assay on NCI-H460 lung it was 10.5%; in the assay on HOP-92 NSCLC, 45.3%; in the assay on NCI-H522 lung, 29%. Also, the growth with A549/ATCC NSCLC is 33.5%; with 786-0 renal it was 27.4%; in the assay with COLO 205 colon, 12.8%; in the assay on DU-145 prostate, 22.9%.
Turning to `COc1cc(OC)c(S(=O)(=O)NNC(=O)c2ccncc2)cc1C(=O)/C=C/c1ccc(C)cc1`, the growth in the assay with NCI-H226 lung is 89.5%; in the assay with NCI-H322M lung, 62.3%; with HOP-62 NSCLC, 103%; in the assay with NCI-H460 lung, 63.4%; with HOP-92 NSCLC, 42.1%; in the assay on NCI-H522 lung, 84.9%. Also, the growth in the assay with A549/ATCC NSCLC was 93.4%; in the assay with 786-0 renal, 57.1%; in the assay with COLO 205 colon it was 99%; in the assay with DU-145 prostate it was 83.1%.
Take `Cc1ccc(-c2nc(C(Cl)Cl)nc3cc(-c4ccccc4)nn23)cc1`: the growth in the assay with NCI-H226 lung is 76.4%; in the assay on NCI-H322M lung it was -36.8% (active); in the assay with HOP-62 NSCLC, -16.7% (active); with NCI-H460 lung, -73.5% (active); with HOP-92 NSCLC, -3.62% (active); with NCI-H522 lung, 1.72% (active). The growth with A549/ATCC NSCLC is -56.3% (active); in the assay with 786-0 renal it was 62.4%; in the assay on COLO 205 colon it was -69.4% (active); in the assay with DU-145 prostate, -26.3% (active).
Regarding `COC(=O)C1CN(S(=O)(=O)/N=C2\NC(=O)NC2=C(Cl)Cl)C1`, the growth is 106% in the assay on NCI-H226 lung; 102% in the assay on NCI-H322M lung; 109% in the assay on HOP-62 NSCLC; 108% in the assay with NCI-H460 lung; 98.9% in the assay with HOP-92 NSCLC; 99.1% in the assay with NCI-H522 lung. In addition, the growth in the assay with A549/ATCC NSCLC was 101%; in the assay on 786-0 renal, 104%; in the assay on COLO 205 colon it was 124%; in the assay with DU-145 prostate, 116%.
With `CN1C(=O)N(c2ccccc2)C2N=C(N/N=C/c3ccccc3)SC21` (stereo not drawn), the growth was 58.7% in the assay with NCI-H226 lung; 42.5% in the assay on NCI-H322M lung; 39% in the assay with HOP-62 NSCLC; 9.53% (active) in the assay on NCI-H460 lung; 55.1% in the assay with HOP-92 NSCLC; -12.3% (active) in the assay with NCI-H522 lung. Besides, the growth is 33% in the assay with A549/ATCC NSCLC, 33.9% in the assay with 786-0 renal, 3.78% (active) with COLO 205 colon and 19.6% in the assay on DU-145 prostate.
As to `O=c1[nH]c2ccc(Cl)cc2cc1CSc1ccccc1Nc1nccc(-c2ccc(Cl)cc2)n1`, the growth in the assay on NCI-H226 lung is 115%; in the assay with NCI-H322M lung it was 101%; in the assay with HOP-62 NSCLC it was 101%; with NCI-H460 lung, 95.3%; in the assay with HOP-92 NSCLC, 87.6%; with NCI-H522 lung it was 97.3%. The growth is 86.4% with A549/ATCC NSCLC, 93.6% with 786-0 renal, 116% in the assay with COLO 205 colon and 94.5% in the assay with DU-145 prostate.
With `Nc1c(C(=O)c2ccc(Br)cc2)oc2nc(-c3cnccn3)cc(-c3cccs3)c12`, the growth was 98.6% with NCI-H226 lung; 103% in the assay on NCI-H322M lung; 94% with HOP-62 NSCLC; 97.2% in the assay on NCI-H460 lung; 90.8% with HOP-92 NSCLC; 98.8% in the assay on NCI-H522 lung. Besides, the growth with A549/ATCC NSCLC was 103%; in the assay on 786-0 renal it was 102%; in the assay on COLO 205 colon it was 118%; in the assay on DU-145 prostate it was 107%.
Consider `[Cl][Ru].c1ccc(-c2cc(-c3ccccn3)nc(-c3ccccn3)c2)cc1.c1ccc(-c2ccnc3c2ccc2c(-c4ccccc4)ccnc23)cc1`, for which the growth with NCI-H226 lung is -18% (active); in the assay with NCI-H322M lung, -6.84% (active); in the assay on HOP-62 NSCLC, 25.1%; in the assay with NCI-H460 lung, -63% (active); with HOP-92 NSCLC it was -42.9% (active); with NCI-H522 lung, -52.8% (active). The growth was 14.8% in the assay on A549/ATCC NSCLC, 6.1% (active) with 786-0 renal, -77.9% (active) in the assay with COLO 205 colon and 7.67% (active) with DU-145 prostate.
Take `N[C@@H](Cc1cn(-c2ccnc3ccccc23)nn1)C(=O)O`: the growth was 109% in the assay on NCI-H226 lung; 102% in the assay on NCI-H322M lung; 95.1% with HOP-62 NSCLC; 112% with NCI-H460 lung; 101% with HOP-92 NSCLC; 101% with NCI-H522 lung. In addition, the growth was 101% in the assay on A549/ATCC NSCLC, 104% in the assay with 786-0 renal, 112% in the assay with COLO 205 colon and 110% in the assay with DU-145 prostate.
Take `C=CCn1c(SCC(=O)c2ccc(Br)cc2)nnc1-c1c[nH]c2ccccc12`: the growth in the assay on NCI-H226 lung is 90.1%; with NCI-H322M lung, 99.5%; in the assay on HOP-62 NSCLC it was 103%; in the assay on NCI-H460 lung it was 106%; with HOP-92 NSCLC, 91.4%; in the assay on NCI-H522 lung it was 96.3%. The growth in the assay on A549/ATCC NSCLC is 103%; in the assay on 786-0 renal it was 98.6%; in the assay on COLO 205 colon, 108%; in the assay on DU-145 prostate, 106%.
Turning to `Cc1c(NC(=O)CSc2nc3sc4c(c3c(=O)n2-c2ccc(Cl)cc2)CCCC4)c(=O)n(-c2ccccc2)n1C`, the growth is 108% in the assay on NCI-H226 lung; 94.9% in the assay on NCI-H322M lung; 99.3% with HOP-62 NSCLC; 96.8% in the assay on NCI-H460 lung; 96.3% in the assay on HOP-92 NSCLC; 96.8% in the assay on NCI-H522 lung. For the same compound, the growth in the assay on 786-0 renal was 102%; with COLO 205 colon it was 106%; in the assay with DU-145 prostate, 89.4%.
On to `O=C(N/N=C/c1ccc(Br)s1)c1[nH]c2ccc(Br)cc2c1-c1ccccc1`, for which the growth with NCI-H226 lung is 52.6%; in the assay on NCI-H322M lung, 48.2%; in the assay on HOP-62 NSCLC it was 46.5%; in the assay on NCI-H460 lung it was 3.52% (active); in the assay on HOP-92 NSCLC, 46.6%; in the assay on NCI-H522 lung, -38.5% (active). Further, the growth in the assay with 786-0 renal is 11.5%; with COLO 205 colon it was -44.3% (active); in the assay with DU-145 prostate, 18.6%.
`N=C1CC(=O)NN1C(=O)CSc1nc2sc3c(c2c(=O)n1-c1ccc(Cl)cc1)CCCC3`: the growth in the assay with NCI-H226 lung is 103%; with NCI-H322M lung it was 103%; in the assay with HOP-62 NSCLC, 90.3%; in the assay on NCI-H460 lung, 101%; with HOP-92 NSCLC, 80.1%; in the assay with NCI-H522 lung it was 102%. For the same compound, the growth in the assay on A549/ATCC NSCLC was 102%; with 786-0 renal, 94.2%; in the assay with COLO 205 colon it was 123%; with DU-145 prostate it was 111%.
